Here are results for 35 compounds from PubChem BioAssay (NCATS).

The structures appear in SMILES notation. “And” between values parts separate entries of the source, which are not always exact repeats. Identical values can stand only once. Results filed as inconclusive are left out. Values without a mark were called inactive. The source made the active and inactive calls. Unless noted, calls follow the shape of the full dose curve. Some results are limits rather than exact numbers.

Test system in the first test: not listed separately
The test is described as follows: AP1 Signaling Pathway (AID 357; active = well fitted curve in either direction with a large enough effect, not every such curve was filed as active;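 also: ME-180 reporter cells stimulated with EGF at its EC50 level; % is scaled to controls: 0 for no effect and ±100 for the full control effect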). Conditions: ME-180 AP-1-bla reporter, EGF-induced, beta-lactamase ratio, 5 h; at 17.2 µM (top of the series). The gist of the method:
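Modulation of EGF-driven AP-1 transcription was assessed with a beta-lactamase reporter in ME-180 cells. Compound and EC50 EGF were co-incubated 5 hours at 37 °C before 2.5-hour CCF4 loading at room temperature and dual-emission reading.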
`OC[C@H]1O[C@@H](n2cnc3c(Nc4ccccc4)ncnc32)[C@H](O)[C@@H]1O`: the activity change, negative = inhibition is 0.891%. Same read-out and setting: then `O=C(O)Cc1ccc(-c2ccccc2)cc1`, with 3.75% and 6.11%; and `Nc1nc(Cl)nc2c1ncn2[C@@H]1O[C@H](CO)[C@@H](O)[C@H]1O`, with 0.568%. Same read-out and setting: then `Cc1c(N)c(=O)n(-c2ccccc2)n1C`, with 7.65%. Still for that read-out and setting: as for `Nc1ccc(C(=O)O)c(O)c1`, the figure is 2.89% and -3.6%.

The same test, now with this note: ME-180 (cervical carcinoma) AP-1-bla reporter, EGF-induced, beta-lactamase ratio, 5 h; at 38 µM (top of the series).
For `O=C(O)c1cc(=O)c2ccccc2[nH]1`, the activity change, negative = inhibition is 5.32%. On the same count and under the same terms, then `N.N.O=C(O)C1(C(=O)O)CCC1.[Pt]`, with -8.77%. Regarding `CN1CCc2ccccc2Cc2[nH]c3ccccc3c2CC1`, the activity change, negative = inhibition was 8.89%.

For the next test, the target named is Cytochrome P450 1A2 (Homo sapiens) (UniProt P05177). The test is described as follows: p450-cyp1a2 (AID 410). Also: potency is read from the fitted curve at half-maximal effect.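 As to activity change, negative = inhibition: -100% = full effect of reference inhibitor.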 Conditions: recombinant CYP1A2, luciferin-ME demethylation, luminescence; series mostly up to 57 µM. Put shortly: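 20nM CYP1A2, 100uM Luciferin-ME (=Km), 100mM KPO4; cpd 10 min RT; +NADPH regen, 60 min RT; stop/detect 20 min; luminescence. Normalized to furafylline 57 uM = full inhibition.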
Cytochrome P450 1A2 (Homo sapiens), sequence (P05177 whole entry, looked up): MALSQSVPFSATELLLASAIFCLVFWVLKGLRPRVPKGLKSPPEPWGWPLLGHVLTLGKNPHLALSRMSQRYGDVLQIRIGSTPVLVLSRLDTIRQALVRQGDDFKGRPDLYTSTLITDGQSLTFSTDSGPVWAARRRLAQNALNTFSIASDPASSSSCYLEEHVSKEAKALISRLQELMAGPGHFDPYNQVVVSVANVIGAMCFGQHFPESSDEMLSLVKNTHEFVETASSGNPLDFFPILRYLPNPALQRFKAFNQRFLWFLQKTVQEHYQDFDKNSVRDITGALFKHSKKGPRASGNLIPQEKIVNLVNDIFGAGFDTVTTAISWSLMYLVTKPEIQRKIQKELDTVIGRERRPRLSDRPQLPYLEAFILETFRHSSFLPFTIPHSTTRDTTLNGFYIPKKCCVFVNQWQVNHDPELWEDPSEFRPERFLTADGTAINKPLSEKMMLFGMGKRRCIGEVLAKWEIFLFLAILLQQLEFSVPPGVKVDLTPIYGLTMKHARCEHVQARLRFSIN
On to `O=C(O)[C@@H]1C[C@@H](C(=O)O)N1`, for which the Potency was 31.6 µM (active). Still for that read-out and setting: as for `C[C@@H](NC(=O)/C(C#N)=C/c1ccc(O)c(O)c1)c1ccccc1`, the figure is 31.6 µM (active); as for `O=C(Nc1ccccc1)c1cc([N+](=O)[O-])ccc1Cl`, 5.01 µM (active) and 631 nM (active); as for `COC1=C(OC)C(=O)c2ccccc2C1=O`, 3.98 µM (active). Regarding `Oc1cc2c(cc1O)CN(C(=S)NCCc1ccc(Cl)cc1)CCC2`, the Potency is 12.6 µM (active) and 20 µM (active).

On to `Cn1cc(C2=C(c3ccc(Cl)cc3Cl)C(=O)NC2=O)c2ccccc21`, for which the Potency is 3.16 µM (active).

For the compound `N#C/C(=C\c1c[nH]c2ccccc12)C(=O)c1ccc(O)c(O)c1`, the Potency was 1.26 µM (active). Take `N=c1ccn2c(n1)O[C@H]1[C@H](O)[C@@H](CO)O[C@H]12`: the Potency result was “inactive”.

Test system in a further test: not listed separately
The test is described as follows: Cell Viability - BJ (AID 421).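 Also: potency is read from the fitted curve at half-maximal effect; cells exposed to compound for 40 hours at 37 °C before readout.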 Conditions: BJ fibroblast viability, qHTS. Put shortly: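 Normal human BJ foreskin fibroblasts, 1500/well in complete medium, treated 40 hr at 37 °C. Cellular ATP by CellTiter-Glo luminescence; normalized to DMSO and 100 uM tamoxifen, AC50 from Hill fit.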
With `CN(C)c1ccc(N=NS(=O)(=O)O)cc1`, the Potency is more than 92 µM. Same read-out and setting: then `CN(C)CCC(c1ccc(Cl)cc1)c1ccccn1` (stereo unspecified), with more than 92 µM. For the compound `COc1cc(CNC(=O)CCCC/C=C/C(C)C)ccc1O`, the Potency was more than 92 µM. The same measure, in the same setting: as for `O=c1cc(-c2ccccc2)oc2ccccc12`, the figure is more than 92 µM; as for `c1ccc2sc(SSc3nc4ccccc4s3)nc2c1`, more than 92 µM. The same measure, in the same setting: as for `Nc1ccc(O)c([N+](=O)[O-])c1`, the figure is more than 92 µM; as for `Nc1ccc([N+](=O)[O-])cc1O`, more than 92 µM; as for `O=C(O)c1cc(O)c(O)c(O)c1`, more than 92 µM. Still for that read-out and setting: as for `NCCO`, the figure is more than 92 µM; as for `CC(C)NCC(O)COc1cccc2ccccc12` (stereo unspecified), more than 92 µM.

As for `N=C1N=C(N)c2cc3ccccc3cc21`, the Potency is 62.7 µM (active). The same measure, in the same setting: then `S=c1[nH]c2ccccc2s1`, with more than 92 µM; and `CCCOC(=O)c1ccc(O)cc1`, with more than 92 µM. The same measure, in the same setting: then `CN1CCC[C@H]1c1cccnc1`, with more than 92 µM; and `O=C1CN(/N=C/c2ccc([N+](=O)[O-])o2)C(=O)N1`, with more than 92 µM; and `O=C(O)/C=C\C(=O)O`, with more than 92 µM. On the same count and under the same terms, then `C#C[C@]1(O)CC[C@H]2[C@@H]3CCc4cc(O)ccc4[C@H]3CC[C@@]21C`, with more than 92 µM. Regarding `CCCCCCCCCCCCCCCCCC(=O)O`, the Potency was more than 92 µM.

In the case of `Nc1nc2ccc([N+](=O)[O-])cc2s1`, the Potency is more than 92 µM.

Test system in the next test: not listed separately
The test is described as follows: Cell Viability - Jurkat (AID 426;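 active = dose-dependent loss of cell ATP signal giving a full or clear fitted curve, ranked by lower potency value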; also: potency is read from the fitted curve at half-maximal effect). As to conditions: qHTS. The gist of the method:
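Luminescent ATP read-out (CellTiter-Glo, 20 min at room temperature) after 40 hr compound exposure at 37 °C of Jurkat E6-1 cells, 5000/well. Decreased ATP taken as cytotoxicity; AC50 from standard Hill equation.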
On the technique in general: Quantitative high-throughput screening tests each substance at several concentrations.
For the compound `CN(C)CCC(c1ccc(Cl)cc1)c1ccccn1` (stereo unspecified), the Potency was more than 92 µM.

As for `COc1cc(CNC(=O)CCCC/C=C/C(C)C)ccc1O`, the Potency was more than 92 µM. On the same count and under the same terms, as for `O=c1cc(-c2ccccc2)oc2ccccc12`, the figure is more than 92 µM; as for `c1ccc2sc(SSc3nc4ccccc4s3)nc2c1`, more than 92 µM; as for `Nc1ccc(O)c([N+](=O)[O-])c1`, 20.7 µM. Same read-out and setting: as for `Nc1ccc([N+](=O)[O-])cc1O`, the figure is more than 92 µM; as for `NCCO`, more than 92 µM; as for `N=C1N=C(N)c2cc3ccccc3cc21`, 32.2 µM (active). Take `S=c1[nH]c2ccccc2s1`: the Potency was more than 92 µM. For the compound `CCCOC(=O)c1ccc(O)cc1`, the Potency is more than 92 µM.

With `CN1CCC[C@H]1c1cccnc1`, the Potency is more than 92 µM. Still for that read-out and setting: as for `O=C1CN(/N=C/c2ccc([N+](=O)[O-])o2)C(=O)N1`, the figure is 7.84 µM (active). Same read-out and setting: then `O=C(O)/C=C\C(=O)O`, with more than 92 µM; and `CCCCCCCCCCCCCCCCCC(=O)O`, with more than 92 µM. Same read-out and setting: as for `Nc1nc2ccc([N+](=O)[O-])cc2s1`, the figure is more than 92 µM.

Test system in the next test: not listed separately
The test is described as follows: Cell Viability - Hek293 (AID 427;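 active = compounds whose dose-response curve shows a full or clear partial loss of cell viability, called from curve shape rather than a numeric limit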;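 also: potency is read from the fitted curve at half-maximal effect; cells exposed to compound for 40 hours at 37 °C before reading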). Conditions: qHTS. The gist of the method:
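HEK293 cells in complete medium were exposed to compound for 40 hr at 37 °C, then cellular ATP was read by CellTiter-Glo luminescence. Data were normalized to DMSO (basal) and 100 uM tamoxifen (100% inhibition), and AC50 came from Hill fits.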
As for `CN(C)c1ccc(N=NS(=O)(=O)O)cc1`, the Potency is more than 92 µM. For the compound `CN(C)CCC(c1ccc(Cl)cc1)c1ccccn1` (stereo unspecified), the Potency was more than 92 µM. On the same count and under the same terms, then `COc1cc(CNC(=O)CCCC/C=C/C(C)C)ccc1O`, with more than 92 µM; and `O=c1cc(-c2ccccc2)oc2ccccc12`, with more than 92 µM; and `c1ccc2sc(SSc3nc4ccccc4s3)nc2c1`, with more than 92 µM. The same measure, in the same setting: as for `Nc1ccc(O)c([N+](=O)[O-])c1`, the figure is more than 92 µM; as for `Nc1ccc([N+](=O)[O-])cc1O`, more than 92 µM. Same read-out and setting: as for `NCCO`, the figure is more than 92 µM; as for `CC(C)NCC(O)COc1cccc2ccccc12` (stereo unspecified), more than 92 µM. Consider `S=c1[nH]c2ccccc2s1`, for which the Potency was more than 92 µM.

`CCCOC(=O)c1ccc(O)cc1`: the Potency is more than 92 µM.

In the case of `CN1CCC[C@H]1c1cccnc1`, the Potency is more than 92 µM. On the same count and under the same terms, then `O=C(O)/C=C\C(=O)O`, with more than 92 µM; and `C#C[C@]1(O)CC[C@H]2[C@@H]3CCc4cc(O)ccc4[C@H]3CC[C@@]21C`, with more than 92 µM; and `CCCCCCCCCCCCCCCCCC(=O)O`, with more than 92 µM. Consider `Nc1nc2ccc([N+](=O)[O-])cc2s1`, for which the Potency is more than 92 µM.
